Shown are actives, neighbours in structure and some others; about 10% of the full set was active somewhere.
JMJD2A Tudor inh – blocks the human JMJD2A Tudor domain | AlphaScreen JMJD2A-Tudor / H3K4me3 peptide binding | AID 504339 | O75164 | hit rate 4.4% among 390,000 | Potency, µM (doses to about 114 µM), without a hit: at the top dose activity change, negative = inhibition, hits mostly inhibitors; further: potency means the concentration at half of the fitted maximal effect; on the % scale 0 is the no-effect control and ±100 the full control effect; nearly all actives have a fitted effect of over 50% in size
G9a inh – blocks human histone lysine methyltransferase G9a | hit rate 8.8% among 350,000 | Q96KQ7 | Potency, µM (doses to about 102 µM), without a hit: top-dose activity, negative = inhibition, actives largely listed as inhibitors | G9a H3K9 monomethylation, AlphaScreen, 2 h | AID 504332; further: potency means the concentration at half of the fitted maximal effect; on the % scale 0 is the no-effect control and ±100 the full control effect; nearly all actives have a fitted effect of over 75% in size
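AlphaScreen detection with an anti-monomethyl H3K9 antibody quantified product after a 2 h room-temperature reaction containing 500 nM biotinylated H3K9 peptide, 20 µM SAM and 20 nM enzyme, which had been preincubated 15 min with compound.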
CtBP-E1A blk – inhibitors of CtBP/E1A interaction; AlphaScreen GST-E1A/His-CtBP binding, 1536-well; stronger effect = lower value; activity change, % (test concentration not listed); hit rate 0.49% among 340,000; AID 651724; in the data active means activity change below about -65%; inconclusive means mostly about -30% to -63%; further: on the % scale 0 is the no-effect control and ±100 the full control effect
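In 5 uL wells, 23 nL compound meets equimolar GST-E1A and His-CtBP (5X stock 125 nM each) for 2 h, 37 °C. Beads (5X, 50 ug/mL) then 1 h, 37 °C, dark.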
Six1-Eya2 inh – Six1/Eya2 interaction inhibition; Q15475+O00167; AlphaScreen GST-Six1/His-Eya2 binding, biochemical; stronger effect = lower value; activity change, % (concentration not given with the values); hit rate 0.56% among 360,000; AID 651725; in the data active means activity change below about -65%; inconclusive means mostly about -30% to -63%; further: on the % scale 0 is the no-effect control and ±100 the full control effect
Target sequence (O00167 whole entry, looked up): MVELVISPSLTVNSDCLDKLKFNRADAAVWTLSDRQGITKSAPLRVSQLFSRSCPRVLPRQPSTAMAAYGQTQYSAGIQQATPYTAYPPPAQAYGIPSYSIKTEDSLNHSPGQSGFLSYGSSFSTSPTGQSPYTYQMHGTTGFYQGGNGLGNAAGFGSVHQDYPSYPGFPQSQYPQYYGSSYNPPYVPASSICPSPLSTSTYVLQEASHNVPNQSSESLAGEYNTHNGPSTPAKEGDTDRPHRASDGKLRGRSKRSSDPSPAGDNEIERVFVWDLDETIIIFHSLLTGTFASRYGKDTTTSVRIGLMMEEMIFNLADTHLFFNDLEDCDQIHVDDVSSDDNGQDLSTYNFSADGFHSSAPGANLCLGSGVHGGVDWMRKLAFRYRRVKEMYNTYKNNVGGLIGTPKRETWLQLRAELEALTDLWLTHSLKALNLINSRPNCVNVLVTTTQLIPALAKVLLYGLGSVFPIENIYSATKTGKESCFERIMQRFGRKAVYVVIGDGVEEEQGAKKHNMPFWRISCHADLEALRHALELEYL
Target sequence (Q15475 whole entry, looked up): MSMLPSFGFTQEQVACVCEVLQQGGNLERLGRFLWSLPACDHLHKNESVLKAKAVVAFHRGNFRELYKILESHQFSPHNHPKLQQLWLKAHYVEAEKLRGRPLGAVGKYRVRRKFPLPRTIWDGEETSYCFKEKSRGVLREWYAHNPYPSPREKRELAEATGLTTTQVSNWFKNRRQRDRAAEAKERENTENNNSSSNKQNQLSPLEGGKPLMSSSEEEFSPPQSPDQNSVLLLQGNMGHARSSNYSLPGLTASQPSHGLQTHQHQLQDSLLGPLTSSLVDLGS
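Six1/Eya2 binding was read as AlphaScreen signal after compounds were pinned into GST-Six1 plus His-tagged Eya2 (5X stock 250/500 nM) in pH 8.0 Tris/NaCl/TCEP buffer, beads added, then incubated 1 h, 37 C, dark.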
HP1b chromo inh – inhibitors of HP1-beta chromodomain binding to methylated histone tails; P83916; AlphaScreen HP1-beta / biotin-H3K9me3 peptide binding; Potency, µM (series often up to 114 µM), for inactives: at the top dose activity change, negative = inhibition, most hits filed as inhibitors; hit rate 0.56% among 390,000; AID 540317; further: potency means the concentration at half of the fitted maximal effect; nearly all actives have a fitted effect of over 70% in size
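AlphaScreen: HP1-beta (50 nM) preformed 30 min with biotin-H3(1-18)K9me3 peptide (50 nM) in PBS pH 7.4, 0.01% Tween-20. Compound added for 30 min at RT, then streptavidin donor/nickel chelate acceptor beads (10 ug/mL) for 30 min.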
BAZ2B block – BAZ2B (human) inhibition. Potency, µM (titrated, usually from 114 µM), inactives show at the top dose activity change, negative = inhibition, hits mostly inhibitors. Q9UIF8. AlphaScreen BAZ2B-H3K14Ac peptide displacement. AID 504333. hit rate 4.4% among 360,000; further: potency means the concentration at half of the fitted maximal effect; on the % scale 0 is the no-effect control and ±100 the full control effect; nearly all actives have a fitted effect of over 60% in size
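Inhibition is scored as reduced AlphaScreen emission. The BAZ2B/b-H3(5-23)K14Ac complex (50 nM each) in PBS pH 7.4, 0.01% Tween-20 meets compound (up to 110 uM) for 30 min at RT before bead addition.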
Active calls of the source: *; [ ] = another dose, or the depositor's remark. Unless noted, the call rests on the fitted dose curve; in most records, active means well fitted inhibition curve with a large enough effect; inconclusive means small, poorly fitted or top-dose-only effect; inactive means no such curve, though single readings can be large or run the other way.

`COc1ccc(CCNC(=O)C(=O)NCC(c2ccc3c(c2)OCO3)N2CCOCC2)cc1OC` (stereo not given) gave JMJD2A Tudor inh -19%, G9a inh 2%[59 µM], HP1b chromo inh 13%[57 µM] and BAZ2B block -1%.
C=C(C)CSC1=C(C#N)C(c2ccccc2Cl)CC(=O)N1 (stereo not given) was read as JMJD2A Tudor inh inconclusive, G9a inh 45µM*, CtBP-E1A blk 6, Six1-Eya2 inh -3, HP1b chromo inh inconclusive and BAZ2B block 5%.
For Cc1ccc(CN2CCN(/N=C/c3cc([N+](=O)[O-])ccc3Cl)CC2)cc1 the results were JMJD2A Tudor inh 35µM*, G9a inh inconclusive, CtBP-E1A blk inconclusive, Six1-Eya2 inh inconclusive, HP1b chromo inh inconclusive and BAZ2B block 32µM*.
Screening CCNC(=O)CC1C(=O)N(c2ccc(F)cc2)C(=O)N1Cc1ccc(OC)c(OC)c1 (stereo not given) returned JMJD2A Tudor inh -13%, G9a inh -32%[59 µM], HP1b chromo inh 15% and BAZ2B block -9%.
CC(=O)C1C(c2cccc(F)c2)c2c(n[nH]c2C)CC1(C)O (stereo not given) was read as JMJD2A Tudor inh -11%, G9a inh 12%[12.7 µM], CtBP-E1A blk 12, Six1-Eya2 inh 4, HP1b chromo inh 43% and BAZ2B block 2%.
COc1ccc(S(=O)(=O)N2CCN(C3CC4CCC3C4)CC2)cc1 (stereo not given) was read as JMJD2A Tudor inh 3.2µM*, G9a inh 22µM*, CtBP-E1A blk 0, Six1-Eya2 inh -16, HP1b chromo inh 2% and BAZ2B block -30%.
`Oc1ccc(N=Cc2ccc(O)c(O)c2)cc1` gave JMJD2A Tudor inh 56µM*, G9a inh 1.3µM*, CtBP-E1A blk -24, Six1-Eya2 inh inconclusive, HP1b chromo inh inconclusive and BAZ2B block 45µM*.
`O=C(CSCc1ccco1)N1CCc2ccccc21` gave JMJD2A Tudor inh -24%, G9a inh 71µM*, CtBP-E1A blk -1, Six1-Eya2 inh -4, HP1b chromo inh 18% and BAZ2B block -27%.
For Cc1cc(Cl)nc(SCC(=O)c2ccccc2)n1 the results were JMJD2A Tudor inh 28%, G9a inh 44%, CtBP-E1A blk 6, Six1-Eya2 inh 10, HP1b chromo inh 85% and BAZ2B block 2%.
O=C(NN=Cc1c(O)ccc2ccccc12)c1ccncc1 was read as JMJD2A Tudor inh 79µM*, CtBP-E1A blk inconclusive, Six1-Eya2 inh -89* and HP1b chromo inh 24%.
Screening COc1cccc(CNC(=O)Cn2nc(-c3ccc(C)cc3)ccc2=O)c1 returned JMJD2A Tudor inh -25%, G9a inh -12%[59 µM], HP1b chromo inh 24% and BAZ2B block 0%.
Screening COc1cccc2[nH]c3ccccc3c(=O)c12 returned JMJD2A Tudor inh -1%, G9a inh 7%, Six1-Eya2 inh 0, HP1b chromo inh 23% and BAZ2B block -5%.
For COc1ccccc1C1=NNC(=Nc2cccc(S(=O)(=O)N(C)C)c2)SC1 the results were JMJD2A Tudor inh -21%, G9a inh 16µM*, CtBP-E1A blk 2, Six1-Eya2 inh inconclusive, HP1b chromo inh inconclusive and BAZ2B block inconclusive.
Screening COc1ccccc1N1CCN(c2ccc(N3C(=O)CCC3=O)cc2[N+](=O)[O-])CC1 returned JMJD2A Tudor inh -10%, G9a inh inconclusive, CtBP-E1A blk -2, Six1-Eya2 inh -4, HP1b chromo inh 19% and BAZ2B block -26%.
Screening Cc1onc(-c2c(Cl)cccc2Cl)c1C(N)=S returned JMJD2A Tudor inh -15%, G9a inh -34%, CtBP-E1A blk 0, Six1-Eya2 inh -5, HP1b chromo inh 43% and BAZ2B block -18%.
CC(=O)c1c(C)[nH]c(C2=NNC(=NC(C)(C)C)SC2)c1C was read as JMJD2A Tudor inh -15%, G9a inh 32µM*, CtBP-E1A blk 3, Six1-Eya2 inh -1 and HP1b chromo inh 27%.
Screening C=CCc1ccccc1OCCNCCCOC returned JMJD2A Tudor inh 2.5µM*, G9a inh 8.9µM*, CtBP-E1A blk 7, Six1-Eya2 inh 8, HP1b chromo inh -36% and BAZ2B block -35%.
`Cc1sc(NC(=O)C2CCCO2)c(C(N)=O)c1C` (stereo not given) gave JMJD2A Tudor inh inconclusive, G9a inh 7.9µM*, CtBP-E1A blk -2, Six1-Eya2 inh -1, HP1b chromo inh inconclusive and BAZ2B block -4%.
CCn1c(-c2csc3c2CCCC3)n[nH]c1=S was read as JMJD2A Tudor inh 10µM*, G9a inh 7.9µM*, CtBP-E1A blk -14, Six1-Eya2 inh -3, HP1b chromo inh -22% and BAZ2B block -7%.
For Cc1ccc(CNC(=O)c2ccc(-n3cnc4cccnc43)cc2)cc1 the results were JMJD2A Tudor inh -15%, G9a inh 11%[59 µM], HP1b chromo inh 44% and BAZ2B block 1%.
Cc1ccccc1-c1ccc(=O)n(CC(=O)Nc2ccc(N3CCOCC3)cc2)n1 was read as JMJD2A Tudor inh -20%, G9a inh inconclusive, CtBP-E1A blk -6, Six1-Eya2 inh -3, HP1b chromo inh 6% and BAZ2B block inconclusive.
O=C(CNC(=O)c1ccccc1F)NCCCN1CCCC1=O was read as JMJD2A Tudor inh 2%, G9a inh 3%[59 µM], CtBP-E1A blk 7, Six1-Eya2 inh 5, HP1b chromo inh 32% and BAZ2B block 0%.
O=C1CC(Nc2ccc(N3CCOCC3)cc2)C(=O)N1Cc1ccccc1 (stereo not given) was read as JMJD2A Tudor inh inconclusive, G9a inh 8.9µM*, CtBP-E1A blk -8, Six1-Eya2 inh -12, HP1b chromo inh -20% and BAZ2B block inconclusive.
`CCOc1ccccc1NS(=O)(=O)c1cn(C)c(=O)n(C)c1=O` gave JMJD2A Tudor inh -15%[11.4 µM], CtBP-E1A blk -3, Six1-Eya2 inh 4, HP1b chromo inh 26% and BAZ2B block 5%.
For CSc1cccc(NC(=O)C2CCN(S(=O)(=O)c3ccc4[nH]c(=O)ccc4c3)CC2)c1 the results were JMJD2A Tudor inh -19%, G9a inh 5%[59 µM], HP1b chromo inh 18%[57 µM] and BAZ2B block 3%.
Screening Cc1c(N)c(C(C)(C)C)cc(C(C)(C)C)c1[N+](=O)[O-] returned JMJD2A Tudor inh -32%, G9a inh 6%, CtBP-E1A blk 1, Six1-Eya2 inh -18, HP1b chromo inh 11% and BAZ2B block -38%.
